Gli-Sufu block – Gli-Sufu pathway antagonists, primary screen, luciferase luminescence, Sufu-KO-LIGHT cells, uHTS; Sufu-KO-LIGHT fibroblasts, Gli luciferase reporter luminescence; inhibition, % at 5 µM; hit rate 0.74% among 340,000;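 active means inhibition above about 55%, limit read from the data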
PAX8 reporter – inhibitors of PAX8-driven TPO luciferase reporter, primary screen, RMG-I cells, single concentration; inhibition, % at 12.6 µM; SteadyGlo, 24 h; hit rate 1.2% among 360,000;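 active means mean replicate inhibition at least 60% with every replicate also reaching 60%; inconclusive means only one of the two criteria is met; inactive means mean below 60% and not all replicates reaching 60%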;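 further: luciferase light reporting Pax8 driven TPO promoter activity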
Mdm2 MdmX PPI – inhibitors of human Mdm2-MdmX association, primary screen, cell-based, luminescence, split luciferase, SaOS-2, uHTS; hit rate 3% among 330,000; Protein Mdm4 (Homo sapiens) + E3 ubiquitin-protein ligase Mdm2 (Homo sapiens), …; SaOS-2 split-luciferase Mdm2/MdmX complementation; inhibition, % at 8 µM;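 active means inhibition of at least 50% at 8 µM in the primary screen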
Target sequence (O15151 whole entry, looked up): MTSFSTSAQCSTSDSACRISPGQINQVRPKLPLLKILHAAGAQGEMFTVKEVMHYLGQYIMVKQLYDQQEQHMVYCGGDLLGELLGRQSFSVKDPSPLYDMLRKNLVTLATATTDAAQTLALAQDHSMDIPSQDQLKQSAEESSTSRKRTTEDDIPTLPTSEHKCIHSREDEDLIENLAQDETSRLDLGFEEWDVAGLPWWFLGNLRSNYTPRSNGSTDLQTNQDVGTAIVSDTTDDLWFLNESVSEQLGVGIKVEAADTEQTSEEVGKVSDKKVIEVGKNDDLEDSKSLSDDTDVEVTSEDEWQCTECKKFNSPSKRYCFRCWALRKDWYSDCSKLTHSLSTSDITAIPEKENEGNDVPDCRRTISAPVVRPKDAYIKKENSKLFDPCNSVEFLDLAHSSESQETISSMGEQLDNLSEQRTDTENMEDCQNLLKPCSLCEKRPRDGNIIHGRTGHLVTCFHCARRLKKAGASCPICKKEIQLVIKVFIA
Target sequence (Q00987 whole entry, looked up): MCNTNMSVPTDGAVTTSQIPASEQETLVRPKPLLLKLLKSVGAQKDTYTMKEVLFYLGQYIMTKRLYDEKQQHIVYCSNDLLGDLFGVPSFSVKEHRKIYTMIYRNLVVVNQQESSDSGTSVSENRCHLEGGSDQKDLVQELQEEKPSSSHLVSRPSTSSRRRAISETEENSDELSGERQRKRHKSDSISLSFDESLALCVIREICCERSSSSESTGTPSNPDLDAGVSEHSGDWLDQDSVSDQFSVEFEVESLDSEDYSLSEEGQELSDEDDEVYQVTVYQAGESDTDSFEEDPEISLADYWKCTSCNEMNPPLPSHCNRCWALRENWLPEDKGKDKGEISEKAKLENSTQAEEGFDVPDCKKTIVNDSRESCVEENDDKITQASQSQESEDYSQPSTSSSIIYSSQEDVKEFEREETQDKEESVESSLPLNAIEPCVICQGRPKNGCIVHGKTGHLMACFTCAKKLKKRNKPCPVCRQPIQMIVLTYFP
Beta apoptosis – inhibitors of cytokine-induced beta cell apoptosis, primary screen, luminescence | INS-1E cytokine-induced death, ATP luminescence, 48 h; percent of positive-control rescue, neutral wells zero | protection from apoptosis, % (test concentration not listed) | AID 435005, 2010 | hit rate 0.8% among 300,000;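 active means Every replicate reaches about 75%, or at least half do and their mean reaches it too, limit read from the data; inconclusive means At least half of replicates reach the limit but their mean does not; inactive means Under half of replicates reach the limit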;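 further: higher means more ATP so stronger rescue from cytokine killing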
Shn3 inh set2 – reduction of Shn3 3'UTR firefly luciferase signal, primary screen, Schnurri-3 inhibitor project, cell-based, Clone20 osteoblasts, set 2; inhibition, % at 12.5 µM; Clone20 osteoblast Shn3 3'UTR firefly luciferase, 24 h; hit rate 0.52% among 360,000; AID 588674, 2011;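 active means mean inhibition of at least 75% with every replicate also reaching 75%; inconclusive means mean inhibition at least 75% but some replicate below; inactive means mean inhibition below 75%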
CSC inhib – cancer stem cell viability inhibitors, primary screen, luminescence; inhibition, % at 7.5 µM; hit rate 1.1% among 300,000; cancer stem cell-like cells viability; in the data active means inhibition above about 75%; inconclusive means no clear call, values can overlap the other calls; tested in HMLE shEcad cells
A number is an active result. Most compounds without a hit are left out; they make up all but 4% or so of the library.

CCOC(=O)c1ccc(-n2[nH]c(-c3ccccc3)cc2=O)cc1 was read as Gli-Sufu block inactive, Mdm2 MdmX PPI inactive, Beta apoptosis inactive, Shn3 inh set2 inactive and CSC inhib 79.0.
Cc1sc(NC(=S)NC(=O)CCc2ccccc2)c(C(N)=O)c1C was read as Gli-Sufu block inactive, PAX8 reporter 83, Beta apoptosis inactive, Shn3 inh set2 inactive and CSC inhib inactive.
`C[C@@H]1CCCCO[C@H](CN(C)Cc2ccncc2)[C@H](C)CN([C@@H](C)CO)C(=O)c2cc(NC(=O)c3ccccc3)ccc2O1` gave PAX8 reporter 70.
For COCC(=O)N(C)C[C@@H]1Oc2cc(C#CCC3CCCC3)ccc2S(=O)(=O)N([C@@H](C)CO)C[C@H]1C the results were PAX8 reporter 70.6.
CCOC(=O)C1CCN(C(=O)C(C)N(c2ccc(Oc3ccccc3)cc2)S(C)(=O)=O)CC1 (stereo not drawn) was read as Gli-Sufu block inactive, PAX8 reporter inactive and Shn3 inh set2 87.1.
O=C(Nc1ccc(S(=O)(=O)NC2=NCCCCC2)cc1)c1cccs1 was read as Gli-Sufu block inactive, PAX8 reporter inactive, Mdm2 MdmX PPI inactive, Beta apoptosis inactive, Shn3 inh set2 inactive and CSC inhib inactive.
Cc1ccc(Nc2nc(-c3ccc(S(=O)(=O)N4CCCC4)cc3)cs2)cc1C was read as Gli-Sufu block inactive, Mdm2 MdmX PPI inactive, Shn3 inh set2 inactive and CSC inhib inactive.
Screening COc1ccccc1C#Cc1ccc2c(c1)O[C@@H](CN(C)Cc1cncnc1)[C@H](C)CN([C@H](C)CO)S2(=O)=O returned PAX8 reporter 85.5.
COc1cccc2c1C(=N)c1c(O)c3c(c(O)c1C2=O)CC(O)(C(C)=O)CC3OC1CC(N)C(O)C(C)O1 (stereo not drawn) was read as Gli-Sufu block 75 and Shn3 inh set2 92.
`CCc1cc2cc(C)cc(C)c2nc1SCC(=O)N1CCN(C(=O)c2ccco2)CC1` gave Gli-Sufu block inactive, Mdm2 MdmX PPI inactive, Beta apoptosis inactive, Shn3 inh set2 inactive and CSC inhib 116.
For COc1ccccc1CNC(=O)c1ccc2nc3[nH]c4ccccc4c3nc2c1 the results were Gli-Sufu block inactive, PAX8 reporter 162, Mdm2 MdmX PPI inactive, Beta apoptosis inactive, Shn3 inh set2 inactive and CSC inhib inactive.
Screening C[C@@H]1CN([C@@H](C)CO)C(=O)Cc2cc(NC(=O)NC3CCCCC3)ccc2O[C@H]1CN(C)CC1CCCCC1 returned PAX8 reporter 67.
`Cc1ccc(-c2nc(-c3ccccc3)no2)cc1` gave Gli-Sufu block inactive, Mdm2 MdmX PPI inactive, Beta apoptosis inactive, Shn3 inh set2 inactive and CSC inhib inactive.
`COc1ccc(-n2nnnc2SCC(=O)NC2CC2)cc1` gave Gli-Sufu block inactive, PAX8 reporter 75, Mdm2 MdmX PPI inactive, Beta apoptosis inactive, Shn3 inh set2 inactive and CSC inhib inactive.
`COc1ccc(CNC(=O)[C@H](Cc2c[nH]c3ccccc23)NC(=O)[C@@H]2Cc3ccccc3CN2)cc1` gave Gli-Sufu block inactive, Mdm2 MdmX PPI inactive, Beta apoptosis inactive, Shn3 inh set2 inactive and CSC inhib inactive.
C=CCNc1ncnc2c1[nH]c1ccccc12 was read as Gli-Sufu block inactive, Mdm2 MdmX PPI inactive, Beta apoptosis inactive, Shn3 inh set2 inactive and CSC inhib inactive.
C[C@@H]1CN([C@H](C)CO)C(=O)c2cc(NS(=O)(=O)c3cccs3)ccc2O[C@@H](C)CCCCO[C@H]1CN(C)Cc1ccc(Cl)c(Cl)c1 was read as PAX8 reporter 75.
Screening Nc1ccc(C#Cc2ccc3c(=O)c4ccccc4oc3c2)cc1 returned Gli-Sufu block inactive, PAX8 reporter inactive, Mdm2 MdmX PPI inactive, Beta apoptosis inactive, Shn3 inh set2 inactive and CSC inhib inactive.
For C[C@H]1CCCCO[C@H](CN(C)C(=O)Nc2ccc(C(F)(F)F)cc2)[C@@H](C)CN([C@@H](C)CO)C(=O)c2cc(NC(=O)Nc3ccc(C(F)(F)F)cc3)ccc2O1 the results were PAX8 reporter inactive.
For Cc1ccc(S(=O)(=O)N(C)C[C@H]2OCCCC[C@H](C)Oc3ccc(NS(=O)(=O)c4ccccc4)cc3C(=O)N([C@@H](C)CO)C[C@@H]2C)cc1 the results were PAX8 reporter inactive.
